Screening results: PubChem BioAssay, several laboratories
CFTR F508del cor: correctors of CFTR F508del function in bronchial epithelial cells; CFBE cells, YFP halide quenching; stimulated with forskolin plus potentiator P3; % fluorescence drop versus neutral controls; activity (quench increase), % at 7.58 µM; actives 0.36% (n = 350,000); AID 720511;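 active = mean added fluorescence quench of at least 8% versus neutral control, with both replicates also reaching 8%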;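 note: cells transiently co-express mutant CFTR-F508del with the halide-sensitive YFP; corrector assay measuring rescue of mutant channel to the surface after 24 h compound exposure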
SKN-1 inh: C. elegans SKN-1 inhibition | actives 0.49% (n = 360,000) | inhibition, % at 21.8 µM | C. elegans VP596 Pgst-4::GFP/RFP ratio, acrylamide-induced, 24 h;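 active = interference check ratio from 0.5 to 1.5 plus GFP to RFP signal ratio inhibition reaching or exceeding a fixed threshold, cut at about 30% in these data, passing the limit was not always enough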
CendR NRP1 mod: alters CendR peptide binding to human NRP-1; FAM-RPARPAR peptide binding to NRP-1, fluorescence polarization; O14786; inhibition, % at 25 µM; actives 0.85% (n = 360,000);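 active = inhibition or corrected inhibition above about 18%, plus a signal ratio from 0.5 to 1.5, limit read from the data, passing the limit was not always enough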
MPTP inh: permeability transition pore inhibition; isolated mouse mitochondria, Ca2+ swelling absorbance, 30 min; inhibition, % at 10 µM; actives 1.4% (n = 360,000); AID 602449;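 active = inhibition of 50% or more, scaled per plate between neutral and stimulator controls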;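 note: 0% = DMSO wells given calcium and 100% = 1 mM EGTA wells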
ATG4B inh: blocks human ATG4B protease cleavage of LC3 substrate | Q9Y4P1 | ATG4B cleavage of LC3-PLA2, NBD-HPC fluorescence, 1 h | inhibition, % at 8.33 µM | actives 0.51% (n = 340,000) | AID 504462; in the data active = inhibition above about 40%
Target sequence (Q9Y4P1 whole entry, looked up): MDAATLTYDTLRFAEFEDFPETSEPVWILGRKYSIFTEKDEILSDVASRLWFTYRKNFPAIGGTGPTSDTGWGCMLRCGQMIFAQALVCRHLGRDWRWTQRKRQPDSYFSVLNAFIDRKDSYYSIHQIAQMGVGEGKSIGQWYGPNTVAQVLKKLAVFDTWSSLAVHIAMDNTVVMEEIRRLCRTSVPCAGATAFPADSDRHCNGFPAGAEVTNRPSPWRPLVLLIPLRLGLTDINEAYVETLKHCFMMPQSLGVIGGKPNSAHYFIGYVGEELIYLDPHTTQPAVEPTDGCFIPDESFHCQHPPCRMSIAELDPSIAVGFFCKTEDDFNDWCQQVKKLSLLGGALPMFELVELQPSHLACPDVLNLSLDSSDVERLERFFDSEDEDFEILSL
MPTP counter: mitochondrial membrane potential, counter-screen; inhibition, % at 10 µM; isolated mitochondria, Rhodamine 123 fluorescence; shares compounds with MPTP inh; actives 78% (n = 5,000); in the data active = inhibition above about 22%;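 note: 0% = DMSO vehicle and 100% = positive control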
MPTP swell DR: MPTP inhibition, dose response swelling confirmation; shares compounds with MPTP inh; isolated mitochondria swelling, absorbance; IC50, µM; actives 58% (n = 780); AID 651561; in the data active = IC50 below about 20 µM
MPTP cs DR: active in counter-screen for permeability transition pore inhibitors; isolated mitochondria counterscreen, fluorescence read-out; IC50, µM; AID 651564; actives 49% (n = 780); shares compounds with MPTP inh; in the data active = IC50 below about 80 µM
The depositor's hits bear a star; i = inactive; nt = not tested or not shown. Sampled rows, rich in hits. Any-hit rate of the full collection: about 2.7%.

SMILES	CFTR F508del cor	SKN-1 inh	CendR NRP1 mod	MPTP inh	ATG4B inh	MPTP counter	others
N#C/C(=C(/O)c1ccccc1F)c1nc2cc(C(F)(F)F)ccc2s1	0.7	3.5	-42.4	95.7*	-16.2	92.0*
COC(=O)C1=NN(C(=O)c2cccc(Br)c2)C(O)(c2ccc(Cl)cc2)C1 (stereo not given)	-0.5	2.5	-14.7	66.6*	16.3	73.2*
N#C[C@H]1N[C@H](CO)[C@H]1c1ccc(C2=CCCC2)cc1	-4.0	nt	nt	nt	nt	nt
COC(=O)[C@H]1[C@H](CO)[C@H]2Cn3c(ccc(C4=CCCC4)c3=O)[C@H]2N1C(=O)C1CCCC1	-0.4	nt	nt	nt	nt	nt
N#C/C(=C(/O)c1ccc2c(c1)OCO2)c1nc2cc(C(F)(F)F)ccc2s1	1.6	22.7	-18.6	84.3*	1.0	93.7*
O=C(Nc1ccc(Cl)c(Cl)c1)c1cccc(S(=O)(=O)NCc2cccnc2)c1	nt	-4.2	4.2	103.9*	-4.3	83.9*
CN(CC(=O)Nc1ccc(F)cc1)C(=O)Cn1c(=O)oc2ccccc21	-1.5	-2.7	-8.0	-1.4	-1.7	nt
CN(C)C(=O)c1cccc(-c2ccc3c(c2)[C@H]2[C@H](CCN2C(=O)C2CCCCC2)[C@H](CO)N3)c1	1.7	nt	nt	nt	nt	nt
CN(C)C(=O)C[C@H]1CC[C@@H]2[C@@H](COc3ccc(NC(=O)C4CCC4)cc3C(=O)N2C)O1	1.9	nt	nt	nt	nt	nt
CC(C)C1O/C(=N/C(=O)Nc2ccc(Cl)c(Cl)c2)NC1=O (stereo not given)	nt	-18.0	-4.0	92.9*	-10.1	91.6*
Oc1ccccc1N=Nc1nc(-c2ccccc2)c(-c2ccccc2)[nH]1	nt	19.3	-61.6	75.6*	12.6	53.7*
Cc1ccc(/C=C2/Sc3ccc(C(=O)N4CCN(C)CC4)cc3NC2=O)cc1	-2.5	-0.3	12.1	-0.6	-7.5	nt
Cc1nc(N2CCN(S(=O)(=O)c3ccc(F)cc3)CC2)c2c(C)c(C)sc2n1	4.1	6.7	6.8	0.5	7.6	nt
Cc1ccc(NC(=O)CN2CCOCC2)cc1	-1.9	8.5	-8.7	-1.5	2.5	nt
O=C1CS(=O)(=O)N(Cc2cccc(F)c2)c2ccc(Br)cc21	-1.0	11.7	5.4	2.9	6.6	nt
CC1(C)CC(=O)C=C(C#CC2CC2)C1	0.1	nt	nt	nt	nt	nt
Cc1ncoc1C(=O)NC1CCCc2c1cnn2-c1ccc(C(C)(C)C)cc1 (stereo not given)	-4.3	5.4	7.1	79.4*	-3.5	93.6*
C[C@H](NC(=O)C[C@@H]1C=C[C@@H](NC(=O)C2CCC2)[C@@H](CO)O1)c1ccccc1	0.7	nt	nt	nt	nt	nt
CCCCCCCCCc1nc2sc3c(c2c(=O)n1NC(=O)c1ccc([N+](=O)[O-])cc1)CC(C)(C)OC3	nt	-0.5	8.1	97.6*	6.9	64.2*
CC(=O)c1c(C)[nH]c(C(=O)OCC(=O)Nc2cccc(S(=O)(=O)N3CCCC3)c2)c1C	nt	3.5	0.9	61.9*	-30.2	61.1*
O=C(Nc1scc(-c2ccccc2)c1C(=O)O)c1ccccc1F	-0.7	25.4	-4.6	0.0	29.3	nt
CN(c1ccccc1)S(=O)(=O)c1cccc(NC(=O)Nc2ccc(Cl)cc2C#N)c1	nt	10.2	7.6	71.3*	-4.7	86.3*
C[C@H](NC(=O)C[C@H]1CC[C@@H]2[C@H](COC[C@H](O)CN2Cc2cc(F)ccc2F)O1)c1ccccc1	0.2	nt	nt	nt	nt	nt
CC(OCC(O)CNCC1COc2ccccc2O1)c1ccc(Cl)cc1 (stereo not given)	1.5	-7.4	0.2	85.8*	-6.1	-6.2	MPTP swell DR=14.8*;MPTP cs DR=58*
Clc1cccc(/C(Cc2nc3ccccc3[nH]2)=N\Nc2ccccc2)c1	nt	22.1	9.4	97.1*	12.9	62.2*
SMILES	CFTR F508del cor	SKN-1 inh	CendR NRP1 mod	MPTP inh	ATG4B inh	MPTP counter	others
Fc1ccc(NC(=S)Nc2ccc(Cl)cc2)cc1	nt	-2.0	8.2	80.4*	3.1	106.7*
C/C=C/c1ccccc1[C@H]1[C@@H](C#N)N(c2ncc(CC)s2)[C@@H]1CO	-2.0	nt	nt	nt	nt	nt
Cc1cccc(-c2ccc([C@@H]3[C@H]4CN(S(=O)(=O)c5cccc(C)c5)CCCCN4[C@H]3CO)cc2)c1	2.9	nt	nt	nt	nt	nt
N#C/C(=N\Nc1ccc(Cl)cc1)C(=O)c1ccsc1	1.7	9.7	-7.4	72.0*	16.3	90.3*
Cc1ccc(NC(=S)NNC(=S)Nc2cccc(C(F)(F)F)c2)cc1	1.9	15.4	-2.2	73.3*	10.7	53.3*
CN1c2ccc(-c3ccc(C#N)cc3)cc2[C@H]2[C@H](CCN2S(=O)(=O)c2ccc(F)cc2)[C@H]1CO	7.8	nt	nt	nt	nt	nt
O=C(Cc1cccnc1)N1CC2(C1)[C@@H](c1ccccc1)[C@@H](CO)N2C(=O)C1CCC1	-5.2	nt	nt	nt	nt	nt
COc1ccc(NC(=O)C(=O)NCC(c2ccco2)N2CCc3ccccc32)cc1 (stereo not given)	nt	-0.6	3.1	2.9	8.9	nt
CCOC(=O)CNc1nnc(SCC(=O)OCC)[nH]c1=O	nt	1.1	5.4	58.0*	7.0	-3.8	MPTP swell DR=>100;MPTP cs DR=>80
N#CCC(=O)NCCCOC(=O)Nc1ccc(Cl)c(Cl)c1	nt	-1.0	-1.7	79.3*	-10.9	85.8*
CN1CCN(C(=O)C[C@H]2C[C@@H]3c4cc(NC(=O)Nc5ccccc5F)ccc4O[C@@H]3[C@H](CO)O2)CC1	-0.8	nt	nt	nt	nt	nt
COc1ccc2c3c([nH]c2c1)[C@H](CO)N(S(C)(=O)=O)CC31CCN(CC2CCCCC2)CC1	-0.3	nt	nt	nt	nt	nt
CCC1Sc2ccc(S(=O)(=O)Nc3ccc(OC)c(OC)c3)cc2NC1=O (stereo not given)	1.5	-12.2	11.1	95.1*	-2.6	86.5*
N#C/C(=C(/O)c1ccc(Cl)c([N+](=O)[O-])c1)c1nc2ccccc2[nH]1	2.1	-1.6	-8.6	78.3*	-6.0	80.6*
Cc1c(NC(=O)Nc2ccc(Cl)c(Cl)c2)c(=O)n(-c2ccccc2)n1C	nt	3.4	1.4	89.5*	-4.5	89.6*
O[C@@H]1CN(Cc2ccc(-n3cccn3)cc2)CC[C@H]1N1CCN(c2ccccc2F)CC1	-2.0	9.9	-9.9	69.0*	-3.3	59.0*
CC1CCCN(CCOCCOc2ccc(Cl)cc2Br)C1 (stereo not given)	nt	7.7	-8.4	59.4*	19.1	1.0	MPTP swell DR=i;MPTP cs DR=>80
COc1ccc(NC(=O)Nc2ccc3c(c2)C(=O)N([C@H](C)CO)C[C@H](C)[C@H](CN(C)C(=O)NC(C)C)OCCCC[C@H](C)O3)cc1	-1.4	nt	nt	nt	nt	nt
O=C1NN(c2cccc(Br)c2)C(=O)/C1=C/c1ccc(-c2cc([N+](=O)[O-])ccc2O)o1	nt	8.6	-17.6	78.6*	18.5	-2.3
Cc1ccc(SCc2nc3ccccc3n2CC(=O)Nc2ccccc2)cc1	nt	7.0	8.3	10.3	-15.1	nt
